The campaign covered roughly 69,000 compounds. About 8,600 (12%) showed an effect of 50% or more. This excerpt belongs to a sample that is enriched for strong results.
system: Plasmodium berghei; test: Screen against P. berghei liver stage (PbLuc), transformed with Luciferase, at 10uM; assay type: functional, HepG2; conditions: tested at 10 uM

Row | Compound | INHIBITION [%]
1 | COCC(=O)N1CC[C@H]2N(C)CC[C@@]2(C(=O)Nc2ccccc2)CC1 | 3.25
2 | Cc1oncc1C(=O)N[C@@H]1CN(c2ncccn2)C[C@@H]2CCCO[C@@H]21 | -34.7
3 | OCCN1CCC(c2csc(Nc3cnccn3)n2)CC1 | 0.825
4 | Cc1nn(C)c(C)c1-c1ccnc(N(C)Cc2nc(C(C)C)no2)n1 | 68.2
5 | CCc1ccc(C(=O)NC2CCN(c3ccn(C)n3)C2)o1 (centres undefined) | 62.4
6 | O=C(COCc1ccccc1)N1CCCC(OCc2cccnc2)C1 (centres undefined) | 0.348
7 | CCc1nnc2n1CCN(C(=O)CN(CC)CC)C2 | 49.8
8 | CCS(=O)(=O)N1C[C@@H](OCc2ccccn2)[C@@H]2OCCC[C@@H]21 | 16.6
9 | CCc1cnc(CN(C)C2CCN(CCNS(=O)(=O)CC)C2)o1 (centres undefined) | -42
10 | Cc1nn(C)c(N(C)C)c1CNCc1cccc(CN(C)C)c1 | -72.2
11 | COc1ccc2c(c1)OCC(Cc1ccnc(N)n1)C2 (centres undefined) | 11
12 | CCN1Cc2cc(OC)ccc2N(CC(C)(C)O)CCC1=O | 17.7
13 | O=S(=O)(Cc1ccccc1)NCC1CCN(c2cnccn2)CC1 | -45.8
14 | CC(C)OCCN1CCC(Nc2ccc(C#N)cc2F)CC1 | 27.2
15 | Cc1nn(C)c(C)c1OCC(=O)NCc1cccc(C(=O)O)c1 | 38.6
16 | CC(C)CCN1C2(CCN(C(=O)N(C)C)C2)c2ccccc2S1(=O)=O (centres undefined) | 6.55
17 | COc1c(CNC2CCC(O)CC2)c(C(C)C)nn1C (centres undefined) | -18.8
18 | Cc1noc(C)c1CN(C)c1nccc(C(F)(F)F)n1 | -25.7
19 | Cc1nnc(C2CCN(c3ccccc3)CC2)o1 | 16.5
20 | O=C(CSCCN1CCOCC1)N1CCCCCC1 | 44.1
21 | Cc1ccc(C(=O)N2C[C@@H]3COC[C@]3(COc3cccnc3)C2)cn1 | 23.9
22 | COc1cc(Cl)c(NC(=O)NCCn2cccc2)cc1OC | -102
23 | CC(c1ccc2c(c1)OCCO2)N(C)C(=O)c1ccnnc1 (centres undefined) | -4.21

Row | Compound | INHIBITION [%]
24 | Cc1ccc(O[C@@H]2C[C@H]3CN(c4ncc(F)cn4)CCN3C2)cc1 | 79.2
25 | O=C(O)c1cc(S(=O)(=O)N2CCOc3ccccc32)cc(Cl)c1Cl | 23.25
26 | O=C(Cn1cnc2sccc2c1=O)NCCCc1nnc2ccccn12 | 28.3
27 | Cn1cc(CN2CCC3(CC2)CC(Nc2nccs2)CO3)cn1 (centres undefined) | 13.6
28 | Cc1nocc1C(=O)N1CCOC2(COCCN(CC3CC3)C2)C1 (centres undefined) | 1.7
29 | COc1ccccc1-c1nc(C(=O)N(C)C)n2ccncc12 | 30.8
30 | CCc1nc(C)sc1CN1CCc2[nH]nc(-c3ccc(F)c(F)c3)c2C1 | 37.2
31 | CCN1CCN(C(=O)c2cnc3c(cnn3C3CCCC3)c2)CC1 | 19.2
32 | CN(C)[C@@H]1CN(C(=O)c2cc3cccc(F)c3[nH]2)C[C@H]1O | -0.275
33 | O=C(NCC1CCCO1)c1c(-n2cnnn2)sc2c1CCC2 (centres undefined) | -1.58
34 | Cc1ncc(-c2ccncc2)c(C2CCN(C(=O)c3ccno3)CC2)n1 | 24.05
35 | OCc1cc2ccccc2nc1NCC1(O)CCC1 | 58.2
36 | CCN1CCCC1CN(Cc1ccon1)CC1CCN(CCOC)CC1 (centres undefined) | 81.2
37 | CCN(C)c1ncnc2c1CCN(C(=O)c1ccoc1C)CC2 | -125
38 | N#Cc1cc(NC(=O)c2ccccc2)ccc1N1CCC(O)CC1 | -4.86
39 | CN(C)c1ncccc1CNC(=O)NCc1ccco1 | -36.3
40 | CCc1c(C)[nH]c(C(C)(C)N)nc1=O | 60.4
41 | O=C1[C@H]2CN(C3CCOC3)C[C@H]2CN1c1ccccc1 (some centres undefined) | 10.5
42 | O=C(CCCNc1ncccn1)Nc1ccc(Cn2cncn2)cc1 | 45.9
43 | c1ccc(CCCN2CC[C@H](c3nnc(-c4cccnc4)o3)C2)cc1 | 13.5
44 | Cc1csc(N2CCCN(C(=O)Cc3ccc(C)s3)CC2)n1 | 69.8
45 | CS(=O)(=O)N1CCCn2nc(CNc3cc(C#N)ccn3)cc2C1 | 23
46 | COc1ccc2cc(NC(=O)CCNc3ncccn3)cnc2c1 | 41.5

Row | Compound | INHIBITION [%]
47 | CNC(=O)NC(=O)CN1CCC(c2c[nH]c3ccc(OC)cc23)CC1 | 15.1
48 | CCOc1cccc2c1OCC(C(=O)NS(=O)(=O)c1c(C)noc1C)=C2 | -6.44
49 | O=C(NC1CCCC1)C1(Cc2cc(C3CCOC3)no2)CCNCC1 (centres undefined) | 26.7
50 | CCCNC(=O)NC(=O)CNC(C)(C)c1ccc2c(c1)OCCO2 | -4.94
51 | O=C(C1CCCC1)N1CC2(CCN(C3COC3)CC2)Cc2ccccc21 | 53.2
52 | Cc1nc(C2(O)CCCNCC2)sc1CCOc1ccccc1Cl (centres undefined) | 55.6
53 | N#Cc1ccccc1N1CCCN(C(=O)CCc2ccsc2)CC1 | 19.2
54 | COc1ccc(CNC2CCC(O)CC2)cc1OCCCC#N (centres undefined) | 17.8
55 | CN1CCCCC1C(=O)N1CCN(c2ccccc2C#N)CC1 (centres undefined) | 39.6
56 | Cn1c(C(=O)N(CC(N)=O)C2CCCC2)cc(Cl)c1Cl | -25.6
57 | COc1cc(I)c(Cl)cc1C(=O)N(C)CC(C)(C)O | 29
58 | NC(=O)CC1CCCCN1C(=O)c1cccc(C(F)(F)F)c1 (centres undefined) | 37.4
59 | CN1CCN(C(=O)c2cn(-c3ccc(C(F)(F)F)cn3)nn2)CC1 | 59.1
60 | CC(C)C(O)C1(CNC(=O)Nc2ccc(CN3CCOC3=O)cc2)CC1 (centres undefined) | 65.3
61 | Cc1ccc(NC(=O)c2ccc(=O)n(CC(=O)NC3CCCC3)n2)cc1 | 16.2
62 | COCCn1c2c(ccc1=O)CC(NCc1cccnc1OC)CC2 (centres undefined) | 41.2
63 | c1cnc(Nc2cncc(C3CCCN3)n2)cn1 (centres undefined) | 31.6
64 | COc1cc(CN(C)[C@@H]2COC[C@H]2c2ccc(F)cc2)cc(OC)c1 | 10.635
65 | O=C(NCCn1cccn1)c1nnc2ccccc2n1 | 68.5
66 | CC1CCCCN1CCNC(=O)c1ccn(-c2cccc(F)c2)n1 (centres undefined) | 16.8
67 | CC(C)(C)NC[C@@H]1CCC[C@@H]2CN(Cc3csnn3)C[C@@H]21 | -39.2
68 | Cc1cccc(CN2CCC3(CCCN(C(=O)c4ccsc4)C3)C2=O)n1 (centres undefined) | 12.6
69 | COc1ccc(CNCC2CN(C3CC3)CCO2)cc1C (centres undefined) | 10.2

Source: ChEMBL document CHEMBL4513216, “Probing the Open Global Health Chemical Diversity Library for Multistage-Active Starting Points for Next-Generation Antimalarials” (ACS Infect Dis, 2020)
